Measurements as given in PubChem BioAssay AID652040 (Broad Institute, 2013).
Potency and affinity values are given separately. Activity calls are given as the source filed them.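 The calls were made as follows: active = falling luciferase signal whose fitted half-maximal concentration is at most twice the top tested dose; inconclusive = flat inhibition between 30 and 70% or a poor curve fit; inactive = the rest.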

assay: off-target signal loss in HeLa-CEM21 co-culture – HeLa F-luc CTL cells, cherry-picked, counter-screen for HIV-1 Env fusion inhibitor project, dose response (AID 652040); conditions: HeLa-F-luc CTL cells with CEM21, firefly luciferase counterscreen; series mostly up to 35 µM; activity change, negative = inhibition: at the top concentration;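 also: 0% = median of neutral control wells and -100% = doxycycline 40 µg/mL wells; more negative values mean stronger loss of luciferase signal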

Row | Structure (SMILES) | activity change, negative = inhibition
1 | Clc1ccc2c(c1)C1=C(C(c3ccncc3)O2)C(c2ccc(Br)cc2)n2ncnc2N1 (stereo unspecified) | 53.7% [at 16 µM] (inactive)
2 | COc1ccccc1S(=O)(=O)n1cc(Cc2ccccc2)c(N)n1 | 0.656% (inactive)
3 | CCCCOCCCNc1ncnc2c1[nH]c1ccccc12 | -11.8% (inactive)
4 | CC1CCN(S(=O)(=O)c2cc(C(=O)N3CCN(c4ccccc4)CC3)ccc2Br)CC1 | 0.151% (inactive)
5 | CCCCn1c(CN(C)Cc2ccccc2)nc2c1c(=O)n(C)c(=O)n2C | 60.9% (inactive)
6 | CCCn1c(Nc2nc3ccccc3n2C)nc2ccccc21 | 21.1% [at 16 µM] (inactive)
7 | COc1ccc(CCNC(=O)COC(=O)c2cccn2C)cc1 | 16.6% (inactive)
8 | Clc1ccc(-c2noc(CSc3nnc(-c4ccncc4)n3-c3ccccc3)n2)cc1 | 18.5% (inactive)
9 | Cc1ccc(C2CC(=O)c3cnc(N4CCc5ccccc5C4)nc3C2)cc1 (stereo unspecified) | 3.02% (inactive)
10 | O=C(c1cc(COc2cccc(C(F)(F)F)c2)on1)N1CCC(c2ccncc2)CC1 | 13.2% (inactive)
11 | CN1CC(c2ccccc2)C2(SC(=S)N(Cc3ccco3)C2=O)C12C(=O)Nc1ccccc12 (stereo unspecified) | -58.3% (inactive)
12 | CCOC(=O)[C@]12CCC=C1N(Cc1ccc3c(c1)OCO3)C(=O)[C@H](CC(=O)NCC13CC4CC(CC(C4)C1)C3)C2 | -46.5% (inactive)
13 | c1ccc2c(c1)OCC(CNc1ncnc3nc[nH]c13)O2 (stereo unspecified) | -6.38% (inactive)
14 | Nc1nonc1C(=O)NCCNCc1c(OCc2ccccc2F)ccc2ccccc12 | 49.9% (inactive)
15 | CC(=O)c1c(C)[nH]c(C(=O)OCC(=O)Nc2ccc(Cl)c(S(=O)(=O)N(C)C)c2)c1C | 13.9% (inactive)
16 | Cc1cc(Cl)c(S(=O)(=O)N2CCSCC2)cc1OCC(=O)NC1CCCCC1 | -0.313% (inactive)
